Pf growth 48h – P. falciparum growth inhibition at 48 hours (one generation). AID 504832. Potency, µM (highest dose often 28.7 µM), hits mostly inhibitors. P. falciparum luciferase growth in erythrocytes, 48 h. hit rate 5.9% among 310,000
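Luciferase-expressing parasites in RBCs, 2% Hct / 0.1% parasitemia final; RPMI 1640 + 0.5% Albumax; 37 C, 5% CO2, one generation; luminescence read-out, lower signal = inhibition.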
AmpC inh no detg – inhibitors of E. coli AmpC beta-lactamase without detergent. hit rate 0.52% among 330,000. Potency, µM (top dose mostly 57.1 µM), hits mostly inhibitors. AID 485341. P00811. AmpC nitrocefin hydrolysis, absorbance 480 nm, 0.0001% Triton; note: nearly all actives have a fitted effect of over 20% in size
Target sequence (P00811 whole entry, looked up): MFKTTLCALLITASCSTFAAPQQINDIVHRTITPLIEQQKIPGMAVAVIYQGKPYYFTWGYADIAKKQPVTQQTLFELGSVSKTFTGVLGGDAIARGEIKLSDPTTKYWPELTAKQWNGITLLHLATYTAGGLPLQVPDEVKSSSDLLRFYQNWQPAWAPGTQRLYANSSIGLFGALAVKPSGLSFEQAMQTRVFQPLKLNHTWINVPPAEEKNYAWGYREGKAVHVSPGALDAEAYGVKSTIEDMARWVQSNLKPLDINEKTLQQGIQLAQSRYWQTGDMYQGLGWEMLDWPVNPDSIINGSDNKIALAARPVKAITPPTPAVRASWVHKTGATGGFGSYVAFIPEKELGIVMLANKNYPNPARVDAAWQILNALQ
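20 mM phosphate pH 7.0 + 0.01% (detergent screen) or 0.0001% Triton X-100; 5.3 nM AmpC reagent; cpd preinc 15 min RT; nitrocefin (800 uM stock) to start; A480 q20 s × 4 min; Activity was normalised to no-enzyme and no-compound control wells.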
Pf growth 96h – P. falciparum growth inhibition at 96 hour, primary screen for plastid delayed-death inhibitors; P. falciparum luciferase reporter growth, 96 h; Potency, µM (doses to about 28.7 µM), most hits filed as inhibitors; hit rate 6.9% among 320,000
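96 h incubation, 37 C, 5% CO2, of luciferase-reporter P. falciparum-infected RBCs (2% hematocrit, 0.05% parasitemia final) with test compounds; endpoint luminescence.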
SARS PLpro yeast – blocks SARS-CoV papain-like protease in a yeast assay; S. cerevisiae expressing SARS-CoV PLpro, growth rescue; Potency, µM (highest dose often 32.9 µM), hits mostly activators; hit rate 0.19% among 330,000; AID 485353; calls by dose curve; note: nearly all actives have a fitted effect of over 55% in size
Sm TGR block – blocks Schistosoma mansoni thioredoxin glutathione reductase; Q962Y6; purified TGR, DTNB reduction, TNB absorbance 405 nm; Potency, µM (titrated, usually from 114 µM), hits mostly inhibitors; hit rate 3% among 360,000; note: nearly all actives have a fitted effect of over 60% in size
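First, TGR (20 nM dispensed) and NADPH were mixed with compound. Second, a 15 min room-temperature incubation followed. Third, further NADPH and then DTNB were added to start the reaction. Finally, TNB absorbance was monitored kinetically.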
AmpC inh detg – AmpC beta-lactamase inhibition with detergent present | P00811 | AmpC hydrolysis of nitrocefin, absorbance 480 nm, 0.01% Triton | Potency, µM (doses to about 114 µM), actives largely listed as inhibitors | hit rate 0.041% among 370,000 | AID 485294; note: nearly all actives have a fitted effect of over 25% in size
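AmpC (5.3 nM in the dispensed reagent) in 20 mM phosphate pH 7.0 with 0.01% (detergent screen) or 0.0001% Triton X-100 was preincubated with compounds for 15 min at room temperature. Nitrocefin was then added from an 800 uM solution, and hydrolysis was followed at 480 nm.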
Numbers stand for hits; n = inactive; u = inconclusive; x = not tested or not shown; [ ] = remark or other dose. Hits are enriched below; roughly 12% of the tested compounds scored in any of these assays. Unless noted, calls come from the whole dose curve; as a rule, active = well fitted curve in the direction sought with a large enough effect; inconclusive = small, poorly fitted or top-dose-only effect, or another doubt; inactive = no such curve, though single readings can be large; an effect the other way counts as inactive or inconclusive.

SMILES	Pf growth 48h	AmpC inh no detg	Pf growth 96h	SARS PLpro yeast	Sm TGR block	AmpC inh detg
CSc1c(CC(=O)Nc2ccccc2)n(Cc2ccccc2)c2ccccc12	12µM	n	u	n	n	n
Cc1cccc(-c2cc3nc(-c4ccccc4)cc(N4CCC5(CC4)OCCO5)n3n2)c1	u	n	n	n	n	n
CCN1C(=O)/C(=C2\SC(=S)N(CCCOC)C2=O)c2ccccc21	u	n	10µM	n	n	n
O=C(CSCc1c(Cl)cccc1Cl)Nc1ccc2c(c1)OCCO2	n	n	3.29µM	n	n	n
Cc1nn(-c2ccc(N3CCCCC3)nn2)c(C)c1CCC(=O)Nc1cc(F)ccc1F	n	n	u	u	n	n
Cc1cc(NC(=O)CNCC(c2ccccc2)N(C)C)c([N+](=O)[O-])cc1C (stereo not given)	n	n	n	n	n	n
Cc1ccc(C)c(NS(=O)(=O)c2cc3c4c(c2)CC(=O)N4CCC3)c1	10µM	n	n	n	n	u
CC(=O)NC(Cc1ccccc1)C(=O)NC1CCN(C(=O)NC2CCCCC2)CC1 (stereo not given)	n	n	n	n	n	u
CCOC(=O)C1CC(c2ccccc2)=NNC1=O (stereo not given)	n	n	n	n	x	n
Nc1c(C(=O)Nc2ccc(C(=O)O)cc2)sc2nc3c(cc12)CCCC3	x	x	x	x	n	n
O/N=C/c1cccc[n+]1CCCCCC[n+]1ccccc1/C=N/O	u	n	u	n	n	n
O=C(NN1C(=O)C2C3C=CC(O3)C2C1=O)c1cccc(Br)c1 (stereo not given)	n	n[2.29 µM]	n	n	22µM	n
COC(=O)c1ccccc1S(=O)(=O)NNC(=O)C12CC3CC(CC(C3)C1)C2	x	n	x	n	x	x
Cc1ccc(CNC(=O)CCC2CCCN(C(=O)c3ccc4c(c3)OCO4)C2)o1 (stereo not given)	n	n	n	n	14µM	n
COc1cc(NC(C)CCc2ccccc2)cc(OC)c1OC (stereo not given)	n	n	3.7µM	n	n	n
Cc1c(C#N)c(NC(=O)c2cccc(Cl)c2)n(Cc2ccccc2)c1C	12µM	n	13µM	u	n	n
CC(=O)c1cccc(NC(=O)C(C)OC(=O)CCCN=C2NS(=O)(=O)c3ccccc32)c1 (stereo not given)	n	n	n	n	n	n
COc1ccc(CNN2CCCCC2C(=O)Nc2ccc(OC)c(OCC(C)C)c2)cc1OC (stereo not given)	n	n	15µM	n	n	n
Cn1nnnc1SCC1=C(C(=O)O)N2C(=O)C(NC(=O)C3CC3c3ccccc3)C2SC1 (stereo not given)	n	n	n	n	2.51µM	n
O=C(CC(C(=O)O)c1cccc(Cl)c1)c1ccccc1 (stereo not given)	n	n	n	n	n	n
CCOc1cc(C(=O)N=c2sccn2C)ccc1OC(F)F	n	n	n	n	n	n
Cn1c(=O)c2c(nc(NCc3ccco3)n2CCc2ccccc2)n(C)c1=O	n	n	u	n	n	u
COC(=O)C1=C(c2ccccc2OCc2ccccc2)C[C@@H]2CC[C@H]1N2C(=O)NCCCOC(C)C	u	n	5.22µM	n	n	n
CCCCCCCCC[n+]1cccc2c3ccccc3ccc21	0.165µM	n	n	n	n	n
Cc1cc(C(=O)C(=O)O)c(C)n1-c1ccc(Cl)c(Cl)c1	n	n	n	n	n	n
SMILES	Pf growth 48h	AmpC inh no detg	Pf growth 96h	SARS PLpro yeast	Sm TGR block	AmpC inh detg
O=C(COC(=O)c1cc(-c2ccccc2)nc2c(Cl)cccc12)c1ccc(F)cc1	x	x	x	x	n	n
CCC(C)(C)n1nnnc1C(c1ccc(C)cc1)N(Cc1ccco1)Cc1cccs1 (stereo not given)	4.7µM	n	x	n	n	n
CCN(CC)CCNC(=O)c1nn(C)c2c1CS(=O)(=O)c1ccccc1-2	x	x	x	x	n	n
CCC(C)(C(=O)NC1CCCCC1)N(Cc1ccco1)C(=O)Cc1cccs1 (stereo not given)	n	n	x	n	n	n
CSc1ccc(CN(C)C(=O)COc2ccc(C(=O)c3ccccc3)cc2)cc1	n	n	n	n	n	n
Cc1cc2nc(-c3cccc(NC(=O)COc4ccc(C(C)C)cc4)c3)oc2cc1C	x	x	x	x	n	n
COc1ccccc1COc1ccc2c(C)c(CC(=O)O)c(=O)oc2c1C	n	n	6.6µM	n	n	n
COc1ccc(C(=O)N2CCC(NC(=O)C(Cc3ccccc3OC)NC(C)=O)CC2)cc1 (stereo not given)	n	n	n	n	n	n
O=C(NCc1ccccc1)C1=C[C@@H](c2csc3ccccc23)C[C@@H](OCc2ccc(CO)cc2)O1	u	n	u	n	n	n
Cn1c(=O)[nH]c(=O)c2c1nc(N1CCCCC1)n2CC(O)COc1ccc([N+](=O)[O-])cc1 (stereo not given)	n	n	9.3µM	n	n	n
COc1cccc(CN2CCNC(=O)C2CC(=O)NCc2cn3ccccc3n2)c1OC (stereo not given)	n	n	10µM	n	u	n
C=CCN(c1ccccc1)S(=O)(=O)c1cccc(C(=O)OCC(=O)NCCOC)c1	n	n	n	n	n	n
c1ccc(-c2ccc(-c3n(-c4ccccn4)c4ccccc4[n+]3-c3ccccn3)cc2)cc1	u	n[11.4 µM]	15µM	n	n	u
COc1cc(Cl)cc(CN2CCC(CCC(=O)NC3CC3)CC2)c1OC	u	n	13µM	n	n	u
CCCCn1c(N)c(N(CCOC)C(=O)c2cc(-c3ccc(F)cc3)nc3ccccc23)c(=O)[nH]c1=O	u	n	u	n	n	u
Cc1cc(NC(=O)c2cccc(S(=O)(=O)N3CCCC3)c2)no1	n	n	n	n	n	n
O=C(Cc1cccs1)OCC(=O)c1ccco1	n	n	n	n	25µM	n
CCN(CC)C(=O)CSCc1cnn(-c2ccccc2)c1-n1cccc1	x	n	u	n	n	n
O=[N+]([O-])c1c(NCCCO)cc(SCc2ccco2)c2nonc12	n	n	u	n	3.16µM	u
COC(=O)c1ccc(CSc2ncnc3sc(C)c(C)c23)o1	n	n	n	n	u	u
COC(=O)c1c(C)[nH]c(O)c1C=Nc1ccc(C#N)cc1	n[1.15 µM]	n	n[1.15 µM]	n	13µM	n
CC(=O)Nc1ccc(C(=O)CCl)cc1	n	n	n	n	13µM	n
CCOc1ccc(N2CC(C(=O)NCc3ccco3)CC2=O)cc1 (stereo not given)	n	n	u	n	n	n
CC(C)CCNC(=O)C(c1ccncc1)N(C(=O)Cn1nnc(-c2ccc(F)cc2)n1)c1ccccc1F (stereo not given)	u	n[11.4 µM]	6.57µM	n	n	n
Cc1ccc(OCCNC(=O)c2cc(C3CC3)nc3c2cnn3C(C)C)cc1	u	n	u	n	n	n
Cc1ccc(CNC(=O)CCC2CCCN(C(=O)CCC(F)(F)F)C2)o1 (stereo not given)	n	n	8.3µM	n	13µM	n
C/C(=N\NC(=O)C1(C)CC1(Br)Br)c1ccc(NC(=O)C2CCC2)cc1 (stereo not given)	u	n	5.22µM	n	n	n
